# RORg inh – blocks mouse ROR gamma transcriptional activity | P51450 | Drosophila S2 Gal4-RORgamma UAS-luciferase reporter, 20 h | Potency, µM (series often up to 53.6 µM), hits mostly inhibitors | 310,000 tested, 5.4% active | AID 2551; further: nearly all actives have a fitted effect of over 60% in size
# Target sequence (P51450 whole entry, looked up, the tested form may be a part): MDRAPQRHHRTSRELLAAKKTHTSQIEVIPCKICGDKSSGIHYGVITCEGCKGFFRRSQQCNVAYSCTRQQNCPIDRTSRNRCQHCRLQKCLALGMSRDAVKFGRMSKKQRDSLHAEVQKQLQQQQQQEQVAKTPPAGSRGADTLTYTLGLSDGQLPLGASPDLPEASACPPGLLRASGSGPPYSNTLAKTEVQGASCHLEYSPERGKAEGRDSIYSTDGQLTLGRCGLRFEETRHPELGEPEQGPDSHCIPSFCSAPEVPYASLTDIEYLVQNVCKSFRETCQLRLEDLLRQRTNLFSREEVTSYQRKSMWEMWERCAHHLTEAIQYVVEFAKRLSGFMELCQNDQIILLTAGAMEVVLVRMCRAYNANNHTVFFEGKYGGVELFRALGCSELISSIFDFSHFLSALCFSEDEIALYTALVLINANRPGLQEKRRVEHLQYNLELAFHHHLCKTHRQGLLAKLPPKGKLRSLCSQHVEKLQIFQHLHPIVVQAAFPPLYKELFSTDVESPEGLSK
#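 Compounds are pin-transferred onto Drosophila Schneider cells expressing a copper-inducible Gal4–ROR gamma transactivation domain fusion. After 1 hr, copper sulfate is added to 700 uM final; luciferase is read 20 hr later.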
# TRPV1 PAM – human TRPV1 potentiation; TRPV1-expressing cells, Fluo-8 calcium influx, capsaicin EC20 potentiation; Q8NER1; 320,000 tested, 0.02% active; AID 540277; potentiation, % at 8.33 µM; in the data active means potentiation above about 80%; inconclusive means between about 30% and that limit
#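 Fluo-8 calcium influx in TRPV1-expressing cells, kinetic read (ex 480/em 520 nm). Compound added and read 3 min for agonist activity, followed by capsaicin at EC20 final and 2 min further read for enhancement.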
# TRPV1 ag – human TRPV1 agonism; activation, % at 8.33 µM; TRPV1-expressing cells, Fluo-8 calcium influx, agonist mode; 320,000 tested, 0.19% active; AID 540275; Q8NER1; in the data active means activation above about 80%; inconclusive means between about 30% and that limit
#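 Cells expressing TRPV1 were dye-loaded with Fluo-8 and read kinetically: 10 s baseline, 3 min after compound (agonist portion), then 2 min after EC20 capsaicin (allosteric enhancer portion). Calcium-bound dye fluorescence at 480/520 nm.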
# Gal4-VP16 FLuc – counter-screen for ROR gamma inhibitors: Gal4-VP16 reporter. 310,000 tested, 3.5% active. Drosophila S2 Gal4-VP16 UAS-luciferase, luminescence, 20 h. AID 2546. Potency, µM (titrated, usually from 53.6 µM), hits mostly inhibitors;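 further: Gal4-VP16 expression switched on by copper sulfate through the metallothionein promoter; nearly all actives have a fitted effect of over 50% in size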
# uPA surface inh – blocks generation of uPA at the cell surface; Potency, µM (top dose mostly 38.3 µM), usual class: inhibitors; 330,000 tested, 0.31% active; cell surface uPA generation assay, qHTS; active means well fitted inhibition curve with a large enough effect; inconclusive means small, poorly fitted or top-dose-only effect; inactive means no such curve, though single readings can be large or run the other way; tested in mouse RAW 264.7 cells; further: nearly all actives have a fitted effect of over 55% in size
# A number is an active result; . = inactive; ? = inconclusive; / = no result given; [ ] = dose if it differs, or a comment. Sampled rows, rich in hits. Any-hit rate of the full collection: about 5.8%. Unless noted, the call rests on the fitted dose curve; in most records, active means well fitted curve in the direction sought with a large enough effect; inconclusive means small, poorly fitted or top-dose-only effect, or another doubt; inactive means no such curve, though single readings can be large; an effect the other way counts as inactive or inconclusive.
SMILES,RORg inh,TRPV1 PAM,TRPV1 ag,Gal4-VP16 FLuc,uPA surface inh
C/C(CCN1CCc2nc(-c3ccccc3)c(-c3ccccc3)cc2C1)=N\OC[C@@H](O)COCc1ccco1,.[10 µM],/,/,.[10 µM],/
O=C(NC(=S)Nc1ccccn1)c1cc(-c2ccccc2)nc2ccccc12,0.4µM,.,.,0.71µM,.
COc1c(C2=CC(=O)N(C)C2=O)c2c(n1C)C(=O)c1ccccc1C2=O,?,/,/,10µM,/
CCC(C)[C@H](NC(=O)NC1CCCc2ccccc21)C(=O)O (stereo partly specified),.,.,.,.,/
CNC(=S)N/N=C(\C)c1ccccc1,3.98µM,.,.,15.8µM,.
S=C(NCCSCc1ccc(Cl)cc1)Nc1ccccc1,2.51µM,.,?,11.2µM,.
Cc1cccc(CN2C(=O)CCSc3ccc(Cl)cc32)c1,.,.,.,.,.
COc1ccc(-c2[nH]ncc2CNC(C)c2cn(C)nc2C)c(F)c1 (stereo unspecified),.,.,.,.,.
COc1ccc(CCN(Cc2nc3ccccc3c(=O)[nH]2)C(=O)C2CC2)cc1,3.2µM,.,.,13µM,.
Cc1cc(F)ccc1NC(=O)CCc1c(C)nn(-c2ccc(N3CCCCC3)nn2)c1C,8.9µM,.,.,.,.
Cc1[nH]c2ccccc2c1CCNC(=O)c1ccc2c(c1[N+](=O)[O-])C(=O)c1ccccc1C2=O,10µM,.,.,?,.
O=C(N/N=C/c1cc(Cl)cc([N+](=O)[O-])c1O)NC12CC3CC(CC(C3)C1)C2,4µM,.,.,?,.
CN1CCC(N(CCc2ccccc2)C(=O)CCC(=O)O)CC1,.,.,.,.,.
O=[N+]([O-])c1cc([N+](=O)[O-])c(Oc2c(F)ccc(F)c2F)cc1NN1CCCCC1,.,.,80,.,.
Cc1c(C2=CCN(S(=O)(=O)c3cccc(Cl)c3)CC2)c2ccccc2n1CC(=O)N1CCCC1,/,.,.,/,/
COc1ccc(-c2cc(C(F)F)nc(-n3nc(C)cc3C)n2)cc1,0.89µM,.,.,1.4µM,.
O=C(c1ccc(-c2ccccc2)cc1)N1CCN(c2ccccc2F)CC1,.,.,.,.,.
CC(=O)Nc1ccc(C23CC4CC(CC(C4)C2)C3)cc1,.,.,?,.,.
COc1cc(OC)cc(C(=O)NNC(=O)C(=O)Nc2cc(OC)c(Cl)cc2OC)c1,7.94µM,.,.,.,.
Cc1ccc(NC(=S)N2CCCCC2)cc1C,4.5µM,.,.,?,.
CC1(C)Cc2c(sc3nc(=S)[nH]c(N)c23)CO1,?,.,.,18µM,/
[O-]/[N+](=N\O)c1ccccc1,.,/,/,.,/
COc1ccc(NC(=S)N(Cc2ccc(N(C)C)cc2)Cc2ccco2)cc1,13µM,.,.,20µM,.
Oc1csc(Cc2nc(-c3ccc4ccccc4c3)cs2)n1,11.2µM,.,.,.,.
COc1ccc(C(C(=O)NC(C)C)N(C(=O)CCC(=O)Nc2nccs2)c2ccccc2F)cc1 (stereo unspecified),.,.,.,.,.
SMILES,RORg inh,TRPV1 PAM,TRPV1 ag,Gal4-VP16 FLuc,uPA surface inh
COc1cccc(N/C(=N/C(=S)Nc2ccc(C)cc2C)Nc2nc(C)cc(C)n2)c1,1.3µM,.,.,3.2µM,.
Cc1ccc(C(=O)Nc2ccc(S(=O)(=O)N3CCCC3)cc2)cc1,.,.,85,.,.
N#C/C(=C\c1ccc([N+](=O)[O-])o1)c1nc2ccccc2[nH]1,2µM,.,.,1.58µM,?
CC(C)(C)c1ccc(C(=O)NC(=O)CSc2n[nH]c(N)n2)cc1,/,.,.,/,?
CN1CCc2c(sc3c2C(=O)NC(c2ccccn2)N3)C1 (stereo unspecified),.,.,.,.,.
O=C(CSc1nccn1-c1ccccc1)c1ccc(Cl)cc1,?,.,?,.,.
N#CC1=C(S)N=C(N)C(c2nc(-c3ccccc3)cs2)C12CCCC2 (stereo unspecified),10µM,.,.,.,.
CCc1cc(C(=O)NNC(=S)NC2CCCCC2)cs1,2.2µM,.,.,10µM,.
COCC(=O)N1CCC2(CCCN(Cc3ccccc3OC)C2)CC1,.,/,/,.,/
O=C(CCCn1c(=O)[nH]c2ccccc2c1=O)NCCSCc1ccccc1,.,.,.,.,.
Cc1cc(C(C)(C)C)cc(C)c1S(=O)(=O)N1CCN(C(=O)c2cc([N+](=O)[O-])c[nH]c2=O)CC1,.,.,.,.,.
Cc1ccn2c(NC(=O)C(C)(C)Oc3ccc(Cl)cc3)c(-c3cccs3)nc2c1,.[10 µM],.,?,.,.
COc1cccc(Cn2c(=O)cnc3cnc(N4CCOCC4)nc32)c1,.,/,/,.,/
CCN(CC(=O)Nc1ccccc1Br)Cc1nc2ccccc2c(=O)[nH]1,11µM,.,.,?,.
CC(=O)Nc1nc2ccccc2n1Cc1ccccc1,2.24µM,.,.,5.62µM,.
O=C(Nc1nnc(-c2ccc(Cl)cc2)o1)C1CCCCC1,.,.,.,.,.
CCOc1ccc(OCC)c(NS(=O)(=O)c2ccc3c(c2)n(C)c(=O)c(=O)n3C)c1,0.32µM,.,.,/,.
Cc1ccc2nsnc2c1NC(=O)c1ccc([N+](=O)[O-])cc1,7.9µM,.,.,?,.
Cc1cc(C2C(C#N)=C(N)Oc3n[nH]c(C)c32)c(C)s1 (stereo unspecified),10µM,.,.,11µM,.
Cc1ccc(C2CCN(C(=S)Nc3cccc(C)c3)C2)cc1 (stereo unspecified),7.9µM,.,.,.,.
O=C1[C@H]2[C@@H](C(=O)N1c1cccc3ccccc13)C1(C(=O)c3ccccc3C1=O)N1CCC[C@@H]21,.,.,.,20µM,.
CCOc1ccc(-c2nnc(NC(=O)C3CCCC3)o2)cc1,8.9µM,?,.,?,.
Cc1cc(NC(=O)c2ccc(C)s2)n(-c2nc3ccccc3[nH]2)n1,.,.,.,.,.
O=C(NNc1cccc(Cl)c1)c1cccnc1Oc1ccccc1,.,/,/,.,.
Cc1cc(N/N=C(/CCC(=O)O)C(=O)O)nc2ccccc12,.,.,.,.,.
SMILES,RORg inh,TRPV1 PAM,TRPV1 ag,Gal4-VP16 FLuc,uPA surface inh
Cc1ccc(S(=O)(=O)N2CCOCC2)cc1NC(=O)COc1ncnc2ccccc12,.,.,.,.,.
O=C(c1ccco1)N1N=C2CCCCCC2C1(O)C(F)(F)F (stereo unspecified),0.63µM,.,.,1µM,.
O=c1c(Cl)c(Cl)cnn1Cc1ccccc1Cl,1.12µM,.,.,?,.
O=C(Nc1ccc(N2CCCC2)c(Cl)c1)c1ccccc1[N+](=O)[O-],.,.,?,.,.
Cc1ccc(-n2ccnc(SCC(=O)NCCc3ccccc3)c2=O)cc1F,/,.,.,/,.
CC(=O)N1CCN(c2ccc(NC(=O)c3cc4ccccc4o3)cc2)CC1,?,.,.,.,.
Cc1cc(Cl)ccc1NC(=S)NCc1ccccc1,4µM,.,?,.[0.365 µM],.
COc1cc(/C=N/n2c(C3CCCCC3)n[nH]c2=S)ccc1O,.,.,.,.,.
O=C(NCc1ccccn1)/C(=N/O)c1ccccc1,10µM,.,.,.,.
COc1ccc(C2=CC(c3ccc(OC)c(OC)c3)NC(=S)N2)cc1 (stereo unspecified),?,.,.,.,.
CC1CCc2c(sc3ncnc(SCC(=O)Nc4ccc(C(=O)O)cc4)c23)C1 (stereo unspecified),.,.,.,.,.
